# Source: PubChem BioAssay
# Unmarked numbers belong to inactive results. For some of these results: Measured potencies and affinities stand elsewhere. Active and inactive are the calls of the source. Unless noted, the rule behind the calls is not given here.
# Experiments:
# [1] = antimalarial activity against Dd2 strain (AID 2302;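 active = growth inhibition above 50% at the single 2 µM test dose, taken to imply half-maximal potency below 2 µM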;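 note: 0% = DMSO untreated growth and 100% = chloroquine plus artemisinin killed control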); conditions: P. falciparum Dd2 in RBCs, LDH growth readout, 72 h; at 2 µM; hits give high values
# [2] = human hepatoma cell viability loss – ATP luminescence, cytotoxicity control for P. falciparum antimalarial project, primary screen (AID 2303;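 active = inhibition above 50%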;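 note: 0% = DMSO wells and 100% = digitonin-killed cells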); conditions: HepG2 viability, 24-48 h, at 10 µM, hits give high values
# [3] = molecular target: L-lactate dehydrogenase (Plasmodium falciparum (isolate CDC / Honduras)) (UniProt Q27743); experiment: PfLDH activity inhibition – cell lysate, 3D7 strain, counter-screen for P. falciparum growth inhibition project (AID 2304);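 note: 0% = vehicle and 100% = reference inhibitor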; conditions: P. falciparum 3D7 crude extract, LDH APAD/NBT absorbance; at 2 µM; hits give high values
# L-lactate dehydrogenase (Plasmodium falciparum (isolate CDC / Honduras)), sequence (Q27743 whole entry, looked up): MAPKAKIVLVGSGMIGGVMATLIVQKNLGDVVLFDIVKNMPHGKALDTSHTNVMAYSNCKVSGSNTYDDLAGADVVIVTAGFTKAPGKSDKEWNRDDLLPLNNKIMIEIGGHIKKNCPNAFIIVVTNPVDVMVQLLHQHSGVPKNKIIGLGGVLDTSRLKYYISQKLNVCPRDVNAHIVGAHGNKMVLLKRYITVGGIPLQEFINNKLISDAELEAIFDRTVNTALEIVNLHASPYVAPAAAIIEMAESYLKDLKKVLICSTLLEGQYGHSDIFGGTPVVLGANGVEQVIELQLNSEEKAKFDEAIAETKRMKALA
# [4] = inhibition of 3D7 malaria parasite growth – strain 3D7 (AID 2306);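 note: 0% = DMSO wells and 100% = chloroquine plus artemisinin control wells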; conditions: P. falciparum 3D7 erythrocytic growth, LDH absorbance, 72 h; at 2 µM; hits give high values
# [5] = molecular target: Calcium-dependent protein kinase 1 (Plasmodium falciparum (isolate 3D7)) (UniProt P62344); experiment: PfCDPK1 kinase inhibitors, biochemical, TCAMS library (AID 1159585; cut-off not given, nearly all actives have IC50 up to about 0.98 µM;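 note: inhibitors leave more ATP so luminescence rises with inhibition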); conditions: recombinant PfCDPK1, Kinase-Glo ATP depletion luminescence
# Calcium-dependent protein kinase 1 (Plasmodium falciparum (isolate 3D7)), sequence (P62344 whole entry, looked up): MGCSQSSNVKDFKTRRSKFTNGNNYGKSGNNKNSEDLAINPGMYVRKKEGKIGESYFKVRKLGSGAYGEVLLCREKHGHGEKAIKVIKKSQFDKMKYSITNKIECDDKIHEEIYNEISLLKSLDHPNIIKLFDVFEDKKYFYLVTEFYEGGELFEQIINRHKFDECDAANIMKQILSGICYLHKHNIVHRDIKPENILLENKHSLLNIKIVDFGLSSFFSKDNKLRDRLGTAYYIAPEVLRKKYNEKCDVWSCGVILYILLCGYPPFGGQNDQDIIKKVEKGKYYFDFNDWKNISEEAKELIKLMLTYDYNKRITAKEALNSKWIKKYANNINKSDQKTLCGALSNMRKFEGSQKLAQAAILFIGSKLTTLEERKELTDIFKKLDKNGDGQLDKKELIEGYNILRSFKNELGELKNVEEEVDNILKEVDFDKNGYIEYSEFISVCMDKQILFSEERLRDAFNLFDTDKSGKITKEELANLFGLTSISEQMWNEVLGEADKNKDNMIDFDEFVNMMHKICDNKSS
# [6] = molecular target: Plasmodium falciparum protein kinase 6 (PK6, PF3D7_1337100) (UniProt Q8IDW1); experiment: PfPK6 kinase inhibitors, biochemical, TCAMS library (AID 1159586); conditions: recombinant PfPK6, Kinase-Glo ATP depletion luminescence
# Plasmodium falciparum protein kinase 6 (PK6, PF3D7_1337100), sequence (Q8IDW1 1-305): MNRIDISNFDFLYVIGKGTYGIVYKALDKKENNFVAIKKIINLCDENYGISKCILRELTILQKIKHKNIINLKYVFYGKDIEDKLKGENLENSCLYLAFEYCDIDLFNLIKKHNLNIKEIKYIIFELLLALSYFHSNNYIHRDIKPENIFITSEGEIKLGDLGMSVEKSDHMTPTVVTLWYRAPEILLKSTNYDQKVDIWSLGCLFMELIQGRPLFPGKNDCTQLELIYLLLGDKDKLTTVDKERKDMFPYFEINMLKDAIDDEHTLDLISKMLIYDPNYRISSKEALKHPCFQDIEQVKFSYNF
# [7] = molecular target: Protein kinase 7 (PK7), Plasmodium falciparum 3D7 (PF3D7_0213400) (UniProt Q7YTF7); experiment: inhibition of Plasmodium PK7 catalytic activity – biochemical, TCAMS antimalarial set, Kinase-Glo luminescence (AID 1159587); conditions: recombinant PfPK7, Kinase-Glo ATP depletion luminescence
# Protein kinase 7 (PK7), Plasmodium falciparum 3D7 (PF3D7_0213400), sequence (Q7YTF7 1-343): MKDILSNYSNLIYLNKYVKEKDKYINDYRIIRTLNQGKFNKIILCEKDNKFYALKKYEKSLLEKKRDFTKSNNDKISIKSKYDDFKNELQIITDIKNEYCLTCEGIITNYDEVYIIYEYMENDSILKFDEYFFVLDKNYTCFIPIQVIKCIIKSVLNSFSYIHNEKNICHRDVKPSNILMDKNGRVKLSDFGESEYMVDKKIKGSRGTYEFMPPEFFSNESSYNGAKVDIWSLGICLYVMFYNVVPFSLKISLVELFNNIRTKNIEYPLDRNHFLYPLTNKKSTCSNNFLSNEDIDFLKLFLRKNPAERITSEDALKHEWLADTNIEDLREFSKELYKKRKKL
# [8] = molecular target: Calcium-dependent protein kinase 4 (Plasmodium falciparum (isolate 3D7)) (UniProt Q8IBS5); experiment: PfCDPK4 kinase inhibitors, biochemical, TCAMS library (AID 1159588; cut-off not given, nearly all actives have IC50 up to about 0.91 µM); conditions: recombinant PfCDPK4, Kinase-Glo ATP depletion luminescence
# Calcium-dependent protein kinase 4 (Plasmodium falciparum (isolate 3D7)), sequence (Q8IBS5 whole entry, looked up): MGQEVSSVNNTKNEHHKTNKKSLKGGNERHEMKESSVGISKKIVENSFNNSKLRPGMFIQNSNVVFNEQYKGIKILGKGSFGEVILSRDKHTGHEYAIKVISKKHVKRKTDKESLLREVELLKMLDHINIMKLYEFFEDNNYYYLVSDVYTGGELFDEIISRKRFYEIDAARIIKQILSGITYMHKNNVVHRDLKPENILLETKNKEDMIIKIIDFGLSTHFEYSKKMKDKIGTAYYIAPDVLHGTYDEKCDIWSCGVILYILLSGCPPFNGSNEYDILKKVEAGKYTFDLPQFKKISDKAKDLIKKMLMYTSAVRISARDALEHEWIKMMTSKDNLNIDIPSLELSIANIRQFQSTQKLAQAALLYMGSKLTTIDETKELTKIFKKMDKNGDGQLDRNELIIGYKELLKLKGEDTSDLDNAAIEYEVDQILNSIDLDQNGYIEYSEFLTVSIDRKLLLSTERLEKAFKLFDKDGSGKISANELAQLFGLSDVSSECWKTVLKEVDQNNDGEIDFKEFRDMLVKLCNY
Structure (SMILES),growth inhibition [1],inhibition [2],inhibition [3] [%],growth inhibition [4],outcome [5],outcome [6],outcome [7],outcome [8]
Cc1ccc(CN2CCCN(Cc3cccc(NC(=O)c4ccc(Cl)c(Cl)c4)c3)CC2)cc1,18%,32%,-1,96% (active),inactive,inactive,inactive,inactive
Cc1ccc(O)c(-c2cc(C(=O)Nc3ccc(S(=O)(=O)N4CCCCCC4)cc3)[nH]n2)c1,80% (active),25%,4,100% (active),inactive,inactive,inactive,inactive
CCc1ccc(C(=O)Nc2cccc(CN3CCCN(Cc4ccc(O)cc4)CC3)c2)cc1,74% (active),11%,-1,101% (active),inactive,inactive,inactive,inactive
CCCCN(CCCC)CCCCNc1c2ccccc2nc2ccccc12,100% (active),36%,0,100% (active),inactive,inactive,inactive,inactive
O=C(N[C@H]1CCN(Cc2ccc(OC3CCN(Cc4ccccc4)CC3)c(Cl)c2)C1)c1ccc(Cl)c(Cl)c1,11%,59% (active),0,99% (active),inactive,inactive,inactive,inactive
Cc1[nH]nc2cc(Nc3ccnc(Nc4cccc(CN5CCOCC5)c4)n3)ccc12,-10%,33%,-8,83% (active),inactive,inactive,inactive,inactive
COc1ccccc1-c1csc(C(=O)NC2CCCCN(Cc3ccc(C(C)(C)C)cc3)C2)c1 (stereo not drawn),8%,13%,-5,99% (active),inactive,inactive,inactive,inactive
Cc1[nH]c2ccccc2c(=O)c1[N+](=O)[O-],-2%,5%,-5,88% (active),inactive,inactive,inactive,inactive
CC1(C)N=C(N)N=C(N)N1OCCc1cccc2ccccc12,97% (active),57% (active),-2,95% (active),inactive,inactive,inactive,inactive
c1cc(-c2nc3ccccc3[nH]2)nc(-c2nc3ccccc3[nH]2)c1,24%,7%,0,87% (active),inactive,inactive,inactive,inactive
O=C(Nc1cccc(CN2CCCN(Cc3ccc(F)cc3)CC2)c1)c1cc2ccccc2s1,36%,29%,-9,91% (active),inactive,inactive,inactive,inactive
N#Cc1ccc2c(c1)CCN(CCC1CCC(NC(=O)c3cc4ccc(Cl)cc4[nH]3)CC1)C2 (stereo not drawn),-2%,5%,-3,103% (active),inactive,inactive,inactive,inactive
C[C@H](Nc1c(Nc2ccc3[nH]ccc3c2)c(=O)c1=O)C1CCCCC1,11%,7%,6,96% (active),inactive,inactive,inactive,inactive
Cc1cc(NN=Cc2cccc(Cl)c2)c2ccc(F)cc2n1,98% (active),-2%,-4,101% (active),inactive,inactive,inactive,inactive
COc1ccc(COc2cc(NCCCN)nc3ccccc23)cc1,5%,3%,-4,101% (active),inactive,inactive,inactive,inactive
CN(C)CCCNCc1ccc(-c2ccc(F)c(Cl)c2)o1,69% (active),29%,-7,93% (active),inactive,inactive,inactive,inactive
O=C(NCCN1CCOCC1)c1ccc(O)c(-c2cccc(C(F)(F)F)c2)c1,48%,-1%,3,95% (active),inactive,inactive,inactive,inactive
CNC(=O)NC1=NC(C)(C)N(OCc2ccc(Cl)c(Cl)c2)C(NC(=O)NC)=N1,-3%,1%,-2,99% (active),inactive,inactive,inactive,inactive
Nc1nc(N)c2c(ccc3c2ccn3Cc2cc3c(cc2Cl)OCO3)n1,94% (active),58% (active),-5,95% (active),inactive,inactive,inactive,inactive
CCc1ccc(-n2c(=O)c3cccnc3n2CC(=O)NC2CCCC2)cc1,27%,-1%,-7,98% (active),inactive,inactive,inactive,inactive
COc1ccc2nccc([C@@H](O)CN3CCC(NC(=O)Cc4cc5ccccc5s4)CC3)c2c1,42%,16%,7,92% (active),inactive,inactive,inactive,inactive

Structure (SMILES),growth inhibition [1],inhibition [2],inhibition [3] [%],growth inhibition [4],outcome [5],outcome [6],outcome [7],outcome [8]
COCCNCc1cccc(-c2ccccc2CN(C(=O)c2ccc3c(c2)OCO3)c2ccc(OC)cc2)c1,46%,6%,2,90% (active),inactive,inactive,inactive,inactive
Cc1cccc(CN2CCCC3(CCN(Cc4ccccc4O)C3)C2)c1 (stereo not drawn),76% (active),14%,-3,99% (active),inactive,inactive,inactive,inactive
O=C(/C=C/c1ccc(Cl)c(Cl)c1)NCCCCCN1CCN(C(=O)Nc2cccc(F)c2)CC1,1%,12%,-1,91% (active),inactive,inactive,inactive,inactive
NOCCCOc1ccccc1,-4%,20%,-4,100% (active),inactive,inactive,inactive,inactive
CCOc1ccc(Nc2ccc3nonc3c2S(=O)(=O)Nc2ccc(OCC)cc2)cc1,93% (active),6%,-2,100% (active),inactive,inactive,inactive,inactive
COc1ccccc1Oc1c(N(C)S(=O)(=O)c2ccc(C(C)C)cc2)nc(C(F)(F)F)nc1N(C)S(=O)(=O)c1ccc(C(C)C)cc1,98% (active),4%,-6,94% (active),inactive,inactive,inactive,inactive
Nc1ccn([C@@H]2O[C@H](COC(c3ccccc3)(c3ccccc3)c3ccccc3)[C@@H](O)[C@@H]2O)c(=O)n1,2%,26%,1,93% (active),inactive,inactive,inactive,inactive
NC(N)=NCCCN(Cc1ccccc1)c1ccc(Cl)cc1,98% (active),-9%,-7,100% (active),inactive,inactive,inactive,inactive
Cc1cccc2[nH]cc(C3CCN(CCC4CCN(C(=O)/C=C/c5ccc(Cl)c(Cl)c5)CC4)CC3)c12,8%,13%,2,91% (active),inactive,inactive,inactive,inactive
COc1ccc2nccc(NN=Cc3ccc(Cl)cc3)c2c1,72% (active),9%,-1,101% (active),inactive,inactive,inactive,inactive
CCCC(=O)c1cnc2c(Oc3cc(Cl)ncn3)cccc2c1Nc1ccccc1C,85% (active),6%,6,99% (active),inactive,inactive,inactive,inactive
Cc1[nH]c(C)c(-c2ccc(-c3ccc(Cl)cc3)nc2)c(=O)c1Cl,96% (active),8%,3,95% (active),inactive,inactive,inactive,inactive
Cc1ccc(NC(=O)Nc2cccc(Cl)c2)cc1-c1ccc(C(=O)Nc2ccncc2)cc1,49%,67% (active),-1,97% (active),inactive,inactive,inactive,inactive
O=C(/C=C/c1cccc(Cl)c1)Nc1ccc2nc(CN3CCCC3)ccc2c1,42%,47%,4,99% (active),inactive,inactive,inactive,inactive
NC1=NC(c2ccccc2)N(c2ccccc2)C(N)=N1 (stereo not drawn),85% (active),0%,2,96% (active),inactive,inactive,inactive,inactive
Cc1cccc(NC(=O)c2ccc(C(=O)NC3CCN(CC4CCCCC4)CC3)cc2)c1,18%,14%,-1,95% (active),inactive,inactive,inactive,inactive
Cc1cccc2[nH]c(-c3cccc(-c4ccc(NC(=O)C5CCN(C)CC5)cc4)c3)nc12,100% (active),16%,3,101% (active),inactive,inactive,inactive,inactive
O=C(/C=C/c1ccc(Cl)c(Cl)c1)NCCCCCN1CCCC(CNC(=O)Nc2ccc(C(F)(F)F)cc2)C1 (stereo not drawn),7%,27%,-9,100% (active),inactive,inactive,inactive,inactive
Cn1cncc1C(=O)Nc1ccc(-c2cccc(-c3nc4ccc(F)cc4[nH]3)c2)cc1,23%,5%,2,102% (active),inactive,inactive,inactive,inactive
COc1ccc(NC(=O)[C@H](Cc2ccccc2)Nc2cc(C)nc(Nc3ccccc3)n2)cc1,92% (active),0%,2,101% (active),inactive,inactive,inactive,inactive
